Reference: PubChem BioAssay
The source made the active and inactive calls.

How the values were obtained:
[1] = compounds binding Alexa647 anti-His antibody – biochemical, small-molecule microarray, 635 nm fluorescence, artefact control for SMM control protein annotation, primary screen (AID 1128); settings: higher = more signal;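 note: score merges feature fluorescence with signal-to-noise for each printed compound spot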
[2] = tested on: Human papillomavirus type 1a E7 protein (residues 1-88); experiment: HPV1a E7 small-molecule binders, primary screen, biochemical, small-molecule microarray, residues 1-88, 635 nm (AID 1129); settings: small-molecule microarray binding, fluorescence 635 nm; higher = more signal
[3] = biological target: Focal adhesion kinase 1 (Homo sapiens) (UniProt Q05397); experiment: PTK2 protein binding on printed compound slides – biochemical, small-molecule microarray, 635/667 nm fluorescence, BSA, DTT, primary screen (AID 1130); settings: 635 nm fluorescence, higher = more signal;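 note: composite of spot emission at 667 nm and signal to noise over triplicate slides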
[4] = tested on: Fibrinogen (Alexa647-labelled); experiment: Alexa647-fibrinogen binding to printed small molecules – biochemical, small-molecule microarray, 635/667 nm fluorescence, artefact control for SMM control-protein annotation, profiling panel (AID 1131); settings: fibrinogen-A647 binding fluorescence, higher = more signal;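 note: z-score merges 667 nm fluorescence with per-spot signal-to-noise over triplicate slides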
[5] = biological target: Follistatin (Homo sapiens) (UniProt P19883); experiment: FST protein binding to printed compounds – biochemical, small-molecule microarray, 635/667 nm fluorescence, primary screen (AID 1132); settings: 635 nm fluorescence, higher = more signal
[6] = biological target: Fibroblast growth factor 2 (Homo sapiens) (UniProt P09038); experiment: basic fibroblast growth factor binding to printed compounds – biochemical, small-molecule microarray, 635/667 nm fluorescence, primary screen (AID 1133); settings: FGF2, fluorescence 635/667, higher = more signal
[7] = JC-1 mitochondrial potential readout, lung cancer cells – cell-based, A549, JC-1 fluorescence, basal, 24 h, 100 nL, profiling panel (AID 1138); settings: higher = more signal;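 note: A549 lung adenocarcinoma cells under basal conditions with no added stimulus; test concentration not given here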
[8] = tested on: Lefty1; experiment: Lefty1 protein binding to printed compounds – biochemical, small-molecule microarray, 635/667 nm fluorescence, primary screen (AID 1139); settings: fluorescence 635/667, higher = more signal
[9] = tested on: wheat germ agglutinin (Triticum aestivum), Alexa647-labelled; experiment: Alexa647-WGA lectin binding to printed small molecules – biochemical, small-molecule microarray, 635/667 nm fluorescence, artefact control for SMM control-protein annotation, profiling panel (AID 1140); settings: WGA-A647 binding, 635 nm fluorescence, higher = more signal;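 note: score merges 667 nm feature emission with signal to noise over triplicate slides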
[10] = biological target: Luciferin 4-monooxygenase (Photinus pyralis) (UniProt P08659); experiment: inhibition of purified Photinus pyralis luciferase – biochemical, luminescence, purified enzyme, 2006 set, primary screen (AID 1141); settings: purified firefly luciferase, SteadyGlo luminescence, 30 min; higher = more signal, called active from +8 up or from −8 down;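 note: cell-free assay with purified firefly luciferase at 100 ng per well in PBS; test concentration not given here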
Luciferin 4-monooxygenase (Photinus pyralis), sequence (P08659 whole entry, looked up): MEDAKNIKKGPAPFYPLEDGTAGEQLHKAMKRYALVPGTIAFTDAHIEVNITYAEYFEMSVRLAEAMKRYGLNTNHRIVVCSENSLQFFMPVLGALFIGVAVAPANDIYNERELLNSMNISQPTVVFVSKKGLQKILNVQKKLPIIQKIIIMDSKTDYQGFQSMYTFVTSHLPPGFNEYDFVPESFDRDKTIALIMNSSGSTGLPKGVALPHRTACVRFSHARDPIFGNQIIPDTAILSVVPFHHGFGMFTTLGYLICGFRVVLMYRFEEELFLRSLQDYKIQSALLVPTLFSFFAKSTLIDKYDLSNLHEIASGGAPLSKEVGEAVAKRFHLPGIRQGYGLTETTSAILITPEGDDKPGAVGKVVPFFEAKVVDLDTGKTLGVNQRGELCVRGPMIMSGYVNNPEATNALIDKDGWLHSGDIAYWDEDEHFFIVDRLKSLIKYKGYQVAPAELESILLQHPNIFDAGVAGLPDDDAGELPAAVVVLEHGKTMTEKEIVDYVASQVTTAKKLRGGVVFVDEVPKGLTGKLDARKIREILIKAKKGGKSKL

Fibroblast growth factor 2 (Homo sapiens), sequence (P09038 whole entry, looked up): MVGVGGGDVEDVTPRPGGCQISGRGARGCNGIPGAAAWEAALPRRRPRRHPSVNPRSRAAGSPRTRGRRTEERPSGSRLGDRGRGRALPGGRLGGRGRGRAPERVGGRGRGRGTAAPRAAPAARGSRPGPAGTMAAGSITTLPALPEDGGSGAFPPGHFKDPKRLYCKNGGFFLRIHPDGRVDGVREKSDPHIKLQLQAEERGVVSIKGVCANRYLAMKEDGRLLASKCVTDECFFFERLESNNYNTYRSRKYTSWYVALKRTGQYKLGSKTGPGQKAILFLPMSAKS
Follistatin (Homo sapiens), sequence (P19883 whole entry, looked up): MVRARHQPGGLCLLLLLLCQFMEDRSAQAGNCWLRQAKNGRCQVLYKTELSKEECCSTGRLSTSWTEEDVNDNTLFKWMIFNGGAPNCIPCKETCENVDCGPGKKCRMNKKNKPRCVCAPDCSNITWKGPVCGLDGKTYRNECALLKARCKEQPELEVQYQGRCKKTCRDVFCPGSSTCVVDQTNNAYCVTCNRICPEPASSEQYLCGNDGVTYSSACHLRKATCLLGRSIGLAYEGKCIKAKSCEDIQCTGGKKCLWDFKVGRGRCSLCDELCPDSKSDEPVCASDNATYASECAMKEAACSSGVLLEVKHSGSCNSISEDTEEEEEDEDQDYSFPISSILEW
Focal adhesion kinase 1 (Homo sapiens), sequence (Q05397 whole entry, looked up): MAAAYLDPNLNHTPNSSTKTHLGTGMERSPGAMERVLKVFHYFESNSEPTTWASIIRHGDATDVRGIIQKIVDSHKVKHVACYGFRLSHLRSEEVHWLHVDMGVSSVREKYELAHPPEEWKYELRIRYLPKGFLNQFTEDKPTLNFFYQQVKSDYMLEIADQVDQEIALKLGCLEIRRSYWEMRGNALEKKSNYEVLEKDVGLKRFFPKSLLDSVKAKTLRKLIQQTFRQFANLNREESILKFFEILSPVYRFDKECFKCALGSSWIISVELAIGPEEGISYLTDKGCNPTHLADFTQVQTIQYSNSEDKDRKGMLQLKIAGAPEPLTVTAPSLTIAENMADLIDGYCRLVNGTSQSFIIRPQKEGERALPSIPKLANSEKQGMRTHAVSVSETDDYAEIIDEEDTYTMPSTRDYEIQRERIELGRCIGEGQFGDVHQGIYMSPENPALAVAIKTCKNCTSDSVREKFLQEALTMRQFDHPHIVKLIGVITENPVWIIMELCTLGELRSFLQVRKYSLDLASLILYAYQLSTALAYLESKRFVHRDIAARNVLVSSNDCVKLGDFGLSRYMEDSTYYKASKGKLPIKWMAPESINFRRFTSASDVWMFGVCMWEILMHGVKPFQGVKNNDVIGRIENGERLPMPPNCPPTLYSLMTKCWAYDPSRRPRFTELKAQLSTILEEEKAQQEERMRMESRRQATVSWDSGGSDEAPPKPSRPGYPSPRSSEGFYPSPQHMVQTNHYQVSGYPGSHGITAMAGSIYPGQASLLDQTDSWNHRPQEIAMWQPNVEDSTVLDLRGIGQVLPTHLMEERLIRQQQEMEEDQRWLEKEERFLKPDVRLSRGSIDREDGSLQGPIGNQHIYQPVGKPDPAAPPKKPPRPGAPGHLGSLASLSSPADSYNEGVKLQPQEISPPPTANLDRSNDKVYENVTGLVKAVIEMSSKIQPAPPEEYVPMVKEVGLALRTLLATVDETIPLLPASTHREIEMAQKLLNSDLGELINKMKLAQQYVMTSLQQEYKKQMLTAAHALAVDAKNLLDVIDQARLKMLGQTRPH

| SMILES | composite z-score [1] | composite z-score [2] | composite z-score [3] | composite z-score [4] | composite z-score [5] | composite z-score [6] | z-score [7] | composite z-score [8] | composite z-score [9] | z-score [10] |
| --- | --- | --- | --- | --- | --- | --- | --- | --- | --- | --- |
| O=c1cccc(-c2ccccc2C(F)(F)F)o1 | -0.602 | 0.389 | -0.0583 | -2.29 | -0.547 | -0.661 | -0.074 | -0.599 | -0.861 | 1.24 (inactive) |
| CC(C)C[C@@H]1NC(=O)[C@@H]2C[C@H](C(=O)O)[C@H](c3ccc(O)cc3)N2C1=O | 2.41 | 1.13 | 0.6 | 0.878 | 1.37 | 1.49 | 0.892 | 1.04 | 0.938 | -2.98 (inactive) |
| C=C(CCCC)/C(=C/C[C@H](OC(C)=O)c1cccc(OCCO)c1)c1cc(C(=O)OC)ccc1OC | -0.799 | -0.426 | -0.325 | 0.33 | 0.0088 | 0.261 | 3.6 | 0.283 | 0.635 | -1.64 (inactive) |
| COC(=O)[C@@]1(Cc2ccc(OC)cc2)[C@H]2c3cc(C(=O)N(C)C)n(Cc4ccsc4Br)c3C[C@H]2CN1C(=O)c1ccccc1 | 1.74 | 1.09 | 0.957 | 0.862 | -0.244 | -0.29 | 0.292 | -0.538 | 0.669 | 1.05 (inactive) |
| O=C1OCCC/C=C\[C@H]2OC34C=CCN(Cc5ccccc5)C(=O)[C@H]3N(CCCCCO)C(=O)[C@@H]4C12 (stereo not given in full) | -0.862 | -1.2 | -0.603 | -1.62 | -1.07 | -0.883 | 0.537 | -0.696 | -1.09 | -0.984 (inactive) |
| O=C1O[C@@H](c2ccccc2)[C@@H](c2ccccc2)N2[C@@H](c3ccc(O)cc3)[C@]3(C(=O)Nc4ccc(C#CC5=CCCCC5)cc43)[C@@H](C(=O)N3CCCCCCC3)[C@H]12 | 1.22 | 1.06 | 0.277 | 0.836 | 1.4 | 1.19 | 1.26 | 1.29 | 1.32 | -3.18 (inactive) |
| COCCCNC(=O)[C@@H]1c2ccccc2C(=O)N(C2CCCCC2)[C@H]1c1ccc(CO)cc1 | 3.06 | -0.668 | 0.183 | -0.927 | -0.388 | -0.658 | 0.705 | -1.19 | -0.365 | -0.0838 (inactive) |
| O=C1O[C@@H](c2ccccc2)[C@@H](c2ccccc2)N2[C@@H](c3ccc(OCCO)cc3)[C@]3(C(=O)Nc4ccc(C#CCCO)cc43)[C@@H](C(=O)Nc3nc4ccccc4s3)[C@H]12 | 0.324 | 1.13 | 0.256 | 0.978 | 1.4 | 0.474 | -2.19 | 0.502 | 0.468 | -0.7 (inactive) |
| CC(C)C(=C=CC[C@@H](O)c1ccc(OCCO)cc1)CCO | -0.171 | -0.744 | -0.397 | 0.114 | 1.26 | 1.25 | 0.451 | 0.607 | -0.154 | -0.426 (inactive) |
| CC[C@H](C)C(=O)O[C@H]1CC[C@]2(C)C3=C(CCC2C1(C)C)[C@]1(C)CC[C@H]([C@H](C)CCCC(C)C)[C@@]1(C)CC3 (stereo not given in full) | 0.226 | 0.666 | 0.122 | 0.367 | 0.538 | 0.35 | 1.15 | 0.721 | 0.0438 | -1.4 (inactive) |
| CC(C)CNC(=O)[C@@H]1c2ccccc2C(=O)N(C(C)C)[C@H]1c1ccc(CO)cc1 | -0.306 | -0.341 | -0.155 | -1.18 | 0.659 | 0.427 | 0.484 | -0.481 | 0.775 | -0.207 (inactive) |
| CCCC[C@@H]1C[C@H]1[C@@H](NC(=O)c1ccc(C(F)(F)F)cc1)c1ccc(C(=O)OC)cc1 | 1.21 | 0.411 | 0.135 | 0.366 | 1.25 | -0.115 | 1.19 | 0.944 | 0.849 | 0.915 (inactive) |
| COCCOC(=O)N1C(=O)[C@@]2(c3cc(C#CCNC(N)=O)ccc31)[C@H](C(=O)NC[C@H](O)c1ccccc1)[C@H]1C(=O)O[C@H](c3ccccc3)[C@H](c3ccccc3)N1[C@@H]2c1ccc(OCCO)cc1 | 0.991 | 1.16 | 0.707 | 0.884 | 1.18 | 0.581 | -0.71 | 0.753 | 0.851 | -0.496 (inactive) |
| [N-]=[N+]=NCc1ccccc1C[C@]1(C(=O)NCc2ccccc2)N=C(c2ccc(OCCCO)cc2)O[C@H]1c1ccccc1CN=[N+]=[N-] | 1.75 | 0.986 | 0.586 | 0.91 | 0.821 | -0.31 | 0.064 | -0.503 | 0.328 | -1.16 (inactive) |
| COC(=O)C1(CC(C)C)C=C2C(=C(C(C)C)C(=O)C2C)CN1 (stereo not given) | 0.928 | -1.05 | 0.208 | -0.653 | -1.04 | -0.688 | 0.44 | -0.746 | 0.323 | 1.66 (inactive) |
| COc1cc2c(cc1O)C(c1ccc(CN3CCCC3)cc1)N(Cc1cccc(OC(F)(F)F)c1)CC2 (stereo not given) | 1.67 | 0.879 | -0.425 | 0.406 | 1.22 | 0.476 | -2.01 | 0.242 | 0.625 | -1.37 (inactive) |
| C#CCN(C/C=C/c1ccccc1)[C@H](CO[Si](C)(C)C(C)(C)C)c1ccccc1 | 0.953 | -0.786 | 0.329 | -0.759 | -0.0993 | -0.187 | -2.21 | 0.178 | -0.0631 | 0.43 (inactive) |
| COC(=O)[C@@]1(Cc2ccccc2CN=[N+]=[N-])COC(c2ccc(OCCCO)cc2)=N1 | -0.322 | -0.493 | -0.161 | -2.41 | -1.88 | -1.18 | -0.408 | -1.65 | 0.0216 | -1.88 (inactive) |
| CN(C)CCCNC(=O)[C@@]1(Cc2ccccc2I)c2ccccc2C(=O)N(Cc2ccccc2)[C@H]1c1ccc(CO)cc1 | 1.88 | 1.26 | 0.658 | 0.512 | 1.28 | 1.58 | 0.893 | 0.239 | -0.0325 | 0.936 (inactive) |
| CCCCN1CC=CC23O[C@@H]4C=CCOC(=O)[C@@H]4[C@H]2C(=O)N(C(CO)C(C)C)[C@@H]3C1=O (stereo not given in full) | -1.13 | -0.663 | -0.813 | -0.328 | 0.389 | 0.126 | 0.406 | -0.12 | -0.708 | -0.606 (inactive) |
| CN(C)CCCC[C@@H]1NC(=O)[C@H]2C[C@@H](C(=O)O)[C@@H](c3cccc(OCCO)c3)N2C1=O | 3.17 | -0.209 | 0.239 | 0.564 | 1.4 | 0.977 | 1.29 | 1.45 | 0.734 | -1.9 (inactive) |
| CN(C)CCCNC(=O)[C@@H]1c2ccccc2C(=O)N(C2Cc3ccccc3C2)[C@H]1c1ccc(CO)cc1 | 0.0265 | 1.11 | 0.726 | 0.784 | 0.27 | -0.139 | 2.07 | -0.199 | 0.164 | -0.825 (inactive) |
| C=CCC(OC(C)=O)[C@@H]1[C@@H](N(Cc2ccc(-c3ccccc3)cc2)C(=O)c2cccc3ccccc23)c2cc(OCCCO)ccc2N1C(=O)c1ccc2ccccc2c1 (stereo not given in full) | -0.173 | 0.216 | 0.529 | 0.728 | 0.424 | -0.198 | 0.248 | 0.243 | 0.104 | 0.209 (inactive) |
| COc1ccc(CC[C@H](O)c2cccc(OCC(=O)OC(C)(C)C)c2)cc1 | 0.697 | 1.01 | 0.464 | 1.04 | 1.02 | 0.625 | 0.383 | 1.01 | 0.906 | 0.275 (inactive) |
| C=CC[C@@]1(C(=O)O)N=C(c2ccc(OCCCO)cc2)O[C@@H]1c1ccccc1CN=[N+]=[N-] | 0.706 | 0.86 | 0.518 | 0.68 | 0.939 | 0.381 | -0.472 | 0.588 | 1.24 | -0.926 (inactive) |
| COCCOC(=O)N1C(=O)[C@@]2(c3cc(C#CCCO)ccc31)[C@H](C(=O)N1CCc3cc(OC)c(OC)cc3C1)[C@H]1C(=O)O[C@H](c3ccccc3)[C@H](c3ccccc3)N1[C@@H]2c1ccccc1OCCO | 0.362 | 1.19 | 0.496 | 0.87 | 1.41 | 1.3 | -0.976 | 1.3 | 0.603 | 0.151 (inactive) |
| CCCCCN1CC=CC23O[C@@H]4C=CCOC(=O)[C@@H]4[C@H]2C(=O)N(CCCCCO)[C@@H]3C1=O (stereo not given in full) | 0.584 | -0.465 | 0.0875 | -1.87 | -0.232 | -0.486 | -0.465 | 0.604 | 0.0764 | 0.517 (inactive) |
| CCCCC(=C=CC[C@@H](O)c1cccc(OCCO)c1)CCO | -0.378 | -0.437 | -0.0962 | 0.449 | 0.242 | 0.154 | 0.613 | 0.448 | 0.771 | -0.656 (inactive) |
